# Rows were chosen to be rich in hits. Some 9.9% of all compounds tested hit in one or more screens of this group.
# IL-1B inflam inh: inhibitors of inflammasome signaling (IL-1 beta secretion). 360,000 compounds, 4.7% hits. AID 743279. THP-1 LPS/ATP IL-1B secretion, AlphaLISA, 16 h; stronger effect = lower value. activity change, % at 57.5 µM; in the data active means activity change below about -50%; inconclusive means mostly about -30% to -49%; further: on the % scale 0 is the no-effect control and ±100 the full control effect
#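 Secreted IL-1B measured by AlphaLISA bead assay after 16 h compound exposure of THP-1 cells; compounds (final up to 57.5 uM) added 1 h before LPS (250 ng/mL) and ATP (1.25 mM) stimulation; lower signal means less secretion.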
# KB-V1 MDR tox: KB-V1 MDR subline cytotoxicity; KB-V1 MDR cells viability, CellTiter-Glo, 72 h; Potency, µM (highest dose often 46.1 µM), most hits filed as cytotoxic; 400,000 compounds, 3.4% hits; AID 1347076; further: potency means the concentration at half of the fitted maximal effect; on the % scale 0 is the no-effect control and ±100 the full control effect; nearly all actives have a fitted effect of over 60% in size
#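 Potencies derive from concentration-effect curves fitted to normalized luminescence (CellTiter-Glo) of KB-V1 cells treated for 72 h at 37 degrees C in phenol-red-free DMEM containing 10% FBS.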
# MCF10A rereplic: induces DNA re-replication in MCF 10a normal breast cells | MCF 10A DNA re-replication, Hoechst nuclear intensity, 48 h | Potency, µM (series often up to 46.1 µM), without a hit: at the highest dose activity, positive = re-replication, actives largely listed as activators | 350,000 compounds, 2.9% hits | AID 624296; further: potency means the concentration at half of the fitted maximal effect; % of control where 0% means no effect; nearly all actives have a fitted effect of over 50% in size
# KB-3-1 cytotox: kills parental KB-3-1 adenocarcinoma cells. Potency, µM (top dose mostly 46.1 µM), hits mostly cytotoxic. 400,000 compounds, 1.4% hits. KB-3-1 viability, CellTiter-Glo ATP luminescence, 72 h; further: potency means the concentration at half of the fitted maximal effect; on the % scale 0 is the no-effect control and ±100 the full control effect; nearly all actives have a fitted effect of over 60% in size
#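 Here the drug-naive KB-3-1 line serves as comparator for MDR sub-line selectivity; cells received compound titrations, 72 h at 37 °C, then CellTiter-Glo readout.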
# SW480 rereplic: DNA re-replication induction in SW480 cells. SW480 DNA re-replication, Hoechst DNA content imaging, 48 h. Potency, µM (top dose mostly 46.1 µM), without a hit: at the top dose re-replication activation, most hits filed as activators. 340,000 compounds, 1.8% hits. AID 624297; further: potency means the concentration at half of the fitted maximal effect; % of control where 0% means no effect; nearly all actives have a fitted effect of over 55% in size
#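 Readout is total intensity of Hoechst-stained nuclei, excited at 405 nm and collected at 500-530 nm. Compound treatment lasted 48 hr at 37 C in 5% CO2 before staining.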
# Numbers without * were called inactive; i = inactive; ? = inconclusive; . = no result shown; [ ] = dose if it differs, or a comment. Unless noted, the call rests on the fitted dose curve; in most records, active means well fitted curve in the direction sought with a large enough effect; inconclusive means small, poorly fitted or top-dose-only effect, or another doubt; inactive means no such curve, though single readings can be large; an effect the other way counts as inactive or inconclusive.
SMILES,IL-1B inflam inh,KB-V1 MDR tox,MCF10A rereplic,KB-3-1 cytotox,SW480 rereplic
Cc1cc2oc(=O)cc(CN3CCN(c4ccccc4)CC3)c2cc1Cl,26.2,i,.,i,.
O=C(NCCCCNC(=O)c1ccc(Cl)s1)c1ccc(Cl)s1,18.8,i,-10.6%,i,-4.0%
Cc1cc(C)c[n+](C2=C([O-])c3ccccc3C(=O)/C2=N\S(=O)(=O)c2cccs2)c1,0.0,i,?,?,2.91µM*
CCOc1ccc(NC(=O)c2cccc(OC(=S)N3CCC(C)CC3)c2)cc1,35.7,18.4µM*,14.2%,i,22.0%
COc1ccc(CN(C)C(=O)COC(=O)c2c(-c3ccccc3Cl)noc2C)cc1,?,?,-6.6%,i,-2.5%
CCCc1cc(=O)[nH]c(SCc2cc(=O)oc3cc(C)c(C(C)C)cc23)n1,21.6,20.6µM*,?,i,0.3%
Cc1ccc(CNC(=O)CN(c2cccc(C)c2C)S(=O)(=O)c2ccccc2)cc1,.,i,.,?,.
OC[C@@H](O)[C@H](O)C(/C=N/Nc1ccccc1)=N\Nc1ccccc1,-19.3,i,?,?,-1.8%
CCOc1ccccc1N1CC(C(=O)Nc2c(C)n(C)n(-c3ccccc3)c2=O)CC1=O (stereo unspecified),19.8,i,-1.0%,i,-0.2%
COC(=O)c1cc(S(=O)(=O)C(C)C)c(S(C)=O)s1 (stereo unspecified),-99.6*,i,17.5%,i,?
S=C(NCCc1ccccn1)Nc1cccc(Cl)c1,0.0,20.6µM*,19.3%,i,5.9%
Cc1ccc(NC(=O)NCCOCCn2c(=O)oc3ccccc32)cc1C,.,i,.,i,.
O=C(Cc1ccc(Br)cc1)OCC(=O)c1ccc[nH]1,3.0,i,-2.1%,i,0.9%
CN(C)CCO[C@@H](c1ccc(Cl)cc1)c1ccccn1,-14.3,i,0.2%,i,1.8%
Cc1ccc(C(=O)NCC(=O)OCc2c(F)cccc2Cl)cc1,3.6,i,-1.4%,?,1.7%
C[C@@H](C(=O)Nc1ccc2ccccc2c1)[C@H]1C[C@]1(C)[C@H](NP(=O)(c1ccccc1)c1ccccc1)c1ccccc1,.,.,20.6%,.,23.1µM*
O=C(Cn1c(=O)c(=O)n(Cc2ccccc2)c2ccc(Cl)cc21)Nc1cccc(F)c1,14.3,13µM*,11.4%,i,-47.2%
O=C1NC[C@H](Cc2ccccc2)N(C[C@@H]2CCCN2C[C@H](Cc2ccccc2)N2C[C@H](Cc3ccc(O)cc3)N(CCc3ccccc3)C(=O)C2=O)C1=O,-60.3*,i,.,?,.
Cc1ccc2oc(Nc3nc(-c4ccccc4)cc(=O)[nH]3)nc2c1,.,?,20.6µM*,?,?
Cc1ccc(-n2cc(CN3CCNC(=O)CC3)c(-c3ccc(F)cc3)n2)cc1,.,i,-9.3%,i,-17.1%
N#Cc1ccc(-c2ccccc2)nc1SCC(=O)c1cccc(Cl)c1,-17.1,i,14.1µM*,i,0.0%
COc1cc(-c2nnc(SCc3c(F)cccc3Cl)o2)cc(OC)c1OC,-57.9*,?,?,?,-0.4%
N=c1c(C(=O)NC2CCCCC2)cc2c(=O)n3ccccc3nc2n1Cc1ccc(F)cc1,-2.1,i,?,i,?
Cn1cnc([N+](=O)[O-])c1N=C(N)N,10.7,i,0.1%,i,-4.6%
CC1CCN(CCOc2ccc(OCc3ccccc3)cc2)CC1,?,14.6µM*,?,i,-0.2%
SMILES,IL-1B inflam inh,KB-V1 MDR tox,MCF10A rereplic,KB-3-1 cytotox,SW480 rereplic
CCOC1=C2CN(S(=O)(=O)c3ccc(C)cc3)[C@H](c3ccc(CC)cc3)C[C@@H]2N(S(=O)(=O)c2ccc(C)cc2)[C@H](c2ccccc2)C1,20.4,i,.,i,.
CCCS(=O)(=O)NC(=O)C1(C)CCCN(C(=O)c2cc(OC)ccc2Br)C1 (stereo unspecified),37.6,i,.,i,.
Cc1ccc(NC(=S)NC2CCN(Cc3ccccc3)CC2)c(C)c1,-56.7*,i,2.7%,i,1.6%
CCN1CCc2nc3sc(C(=O)N4CCc5ccccc5C4)c(N)c3cc2C1,-73.1*,?,18.4µM*,i,3.2%
NS(=O)(=O)c1cccc(NC(=O)CSc2nn(-c3ccccc3)c(=S)s2)c1,8.4,i,1.6%,i,-0.6%
COc1ccc(-c2cnc3c(NC=O)cc(-c4ccc(S(C)(=O)=O)cc4)cn23)cc1OC,-19.4,i,.,?,.
O=C1OCCN1C(=O)[C@H]1[C@H](c2ccccc2)C(c2ccccc2)=NN1c1ccc(Br)cc1,-7.4,i,?,i,18.4µM*
Cn1cnc(S(=O)(=O)Nc2ccc(OC(F)(F)F)cc2)c1,-5.3,?,-5.9%,i,-8.9%
CCn1c(COc2ccc(=O)n(-c3ccccc3)n2)nnc1SCc1cccc(OC)c1,-8.4,16.4µM*,-0.1%,i,-7.7%
Cc1ccc(S(=O)(=O)N2CC3=C(C2)C2CC2(C)C3)cc1 (stereo unspecified),16.7,?,.,i,.
Cc1cccc2cc(CN(Cc3ccco3)C(=O)NC3CCCCC3)c(=O)[nH]c12,?,3.66µM*,10.4%,i,14.5%
Cc1ccc(S(=O)(=O)N/N=C\c2ccc([N+](=O)[O-])o2)cc1,-60.4*,i,?,i,16.0%
CCOC(=O)c1ccc(NC(=O)CSc2nc(C)cc(=O)[nH]2)cc1,35.5,i,-0.1%,i,-1.7%
O=C(Cn1c2ccccc2c(=O)c2ccccc21)Nc1cccc(F)c1,13.1,i,11.6µM*,i,18.4µM*
CC1CCc2cc(F)cc3c2N1C(=O)C(C(=O)Nc1cnccn1)C3=O (stereo unspecified),.,i,.,i,.
CC(=O)N1CCc2cc(S(=O)(=O)NCCC(=O)NC3CCCCCC3)ccc21,52.8,i,1.4%,i,?
Cc1ccc2c(c1)C(=O)OC(C(=O)Nc1ccc(C(=O)O)cc1)C2 (stereo unspecified),.,i,.,i,.
NCC(O)CC(=O)O (stereo unspecified),.,.,0.2%,.,-2.2%
Nc1cc(=O)[nH]c(SCCSc2ccccc2)n1,-23.2,7.31µM*,-1.1%,?,-11.9%
CCN(Cc1cc(=O)n2ccsc2n1)c1cccc2ccccc12,48.1,i,?,i,0.0%
CCOc1ccc2nc(SCC(=O)NC3CCCCC3)[nH]c2c1,-16.3,16.4µM*,11.0%,i,-1.6%
O=C(/C=C/c1ccco1)N1CCC(Cc2ccccc2)CC1,-66.8*,i,?,i,?
O=C1CS(=O)(=O)C2(C(=O)N(Cc3cccc(F)c3)c3ccccc32)N1c1ccccc1 (stereo unspecified),.,i,.,i,.
CC(C)Cc1nnc(NC(=O)c2cc3c(s2)CCC3)s1,1.5,i,23.1µM*,i,23.1µM*
COC(=O)c1cc(C(=O)N2CCN(c3cccc(Cl)c3)CC2)cc([N+](=O)[O-])c1,61.4,?,?,1.03µM*,0.731µM*
Cc1cccc(C)c1N1CCN(C(=O)Nc2ccc3c(c2)OCCO3)CC1,0.8,4.61µM*,6.5%,i,8.7%
C#CCOCCOCCOCCNc1nc(N2CCN(C(=O)CCCCCCCCCCNC(=O)[C@H]([C@@H](C)CC)n3cc(CCCCCN)nn3)CC2)nc(N2CCN(C(=O)CCCCCCCCCCNC(=O)[C@@H]([C@H](C)O)n3cc(C)nn3)CC2)n1,-68.3*,i,?,?,?

# Compound activity (PubChem)
